Measurements from PubChem BioAssay AID1159580 (chemical genetic matrix, 2015).
In all, about 5,500 compounds went through this assay and about 2,000 (36%) were called active. Another 18% or so got no clear call; they are omitted. Cut-off read from the data, not from the text of the source: active = normalized growth mostly below about 0.91 (no sharp cut-off); inconclusive = no clear call, values can overlap the other calls; inactive = mostly above about 0.92. The list shows a part of the results.

Assay: chemical genetic growth profiling, strain panel (AID 1159580);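 note: tested at 20 µM; growth read once vehicle control cultures reached saturation at 30 °C; 1 = growth at the plate median or of vehicle wells; lower values mean less growth of the strain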
Details: growth OD

Measured: normalized growth

COC(=O)[C@]1(C)CCC[C@]2(C)c3ccc(C(C)C)cc3C(=O)CC12 (stereo partly drawn)
inactive: S. cerevisiae deletion strains, locus YJL187C, strain SWE1, hits give low values 0.956 | S. cerevisiae deletion strains, locus YJR043C, strain POL32, hits give low values 1.03 | S. cerevisiae deletion strains, locus YJR075W, strain HOC1, hits give low values 0.914 | S. cerevisiae deletion strains, locus YKL009W, strain mrt4, hits give low values 0.942 | S. cerevisiae deletion strains, locus YKL068W, hits give low values 0.984 | S. cerevisiae deletion strains, locus YKL160W, strain elf1, hits give low values 0.983 | S. cerevisiae deletion strains, locus YKL190W, strain CNB1, hits give low values 0.967 | S. cerevisiae deletion strains, locus YKR001C, strain vps1, hits give low values 1.01 | S. cerevisiae deletion strains, locus YKR026C, strain gcn3, hits give low values 0.975 | S. cerevisiae deletion strains, locus YKR091W, strain srl3, hits give low values 0.96 | S. cerevisiae deletion strains, locus YLL001W, strain dnm1, hits give low values 0.986 | S. cerevisiae deletion strains, locus YLL026W, hits give low values 0.964 | S. cerevisiae deletion strains, locus YLL041C, strain sdh2, hits give low values 0.958 | S. cerevisiae deletion strains, locus YLR027C, strain aat2, hits give low values 0.956 | S. cerevisiae deletion strains, locus YLR039C, strain RIC1, hits give low values 0.978 | S. cerevisiae deletion strains, locus YLR058C, strain SHM2, hits give low values 0.986 | S. cerevisiae deletion strains, locus YLR102C, strain apc9, hits give low values 1.01 | S. cerevisiae deletion strains, locus YLR221C, strain rsa3, hits give low values 1 | S. cerevisiae deletion strains, locus YLR258W, strain gsy2, hits give low values 0.973 | S. cerevisiae deletion strains, locus YLR262C, strain YPT6 (second series), hits give low values 0.897 | S. cerevisiae deletion strains, locus YLR262C, strain YPT6, hits give low values 0.925 | S. cerevisiae deletion strains, locus YLR268W, strain sec22, hits give low values 0.955 | S. cerevisiae deletion strains, locus YLR320W, strain mms22, hits give low values 0.991 | S. cerevisiae deletion strains, locus YLR330W, strain CHS5, hits give low values 0.997 | S. cerevisiae deletion strains, locus YLR342W, strain FKS1 (second series), hits give low values 0.937 | S. cerevisiae deletion strains, locus YLR342W, strain FKS1, hits give low values 0.958 | S. cerevisiae deletion strains, locus YLR357W, strain rsc2, hits give low values 0.989 | S. cerevisiae deletion strains, locus YLR370C, strain arc18, hits give low values 0.949 | S. cerevisiae deletion strains, locus YLR371W, strain rom2, hits give low values 1.01 | S. cerevisiae deletion strains, locus YLR384C, strain iki3, hits give low values 0.96 | S. cerevisiae deletion strains, locus YLR418C, strain cdc73, hits give low values 0.865 | S. cerevisiae deletion strains, locus YML016C, strain PPZ1, hits give low values 0.979 | S. cerevisiae deletion strains, locus YML032C, strain rad52, hits give low values 1.03 | S. cerevisiae deletion strains, locus YML120C, strain ndi1, hits give low values 0.965 | S. cerevisiae deletion strains, locus YML124C, strain tub3, hits give low values 0.991 | S. cerevisiae deletion strains, locus YMR058W, strain fet3, hits give low values 0.969 | S. cerevisiae deletion strains, locus YMR078C, strain ctf18, hits give low values 1 | S. cerevisiae deletion strains, locus YMR125W, strain sto1, hits give low values 0.964 | S. cerevisiae deletion strains, locus YMR129W, hits give low values 0.956 | S. cerevisiae deletion strains, locus YMR205C, strain PFK2, hits give low values 0.934 | S. cerevisiae deletion strains, locus YMR223W, strain ubp8, hits give low values 1.02 | S. cerevisiae deletion strains, locus YMR231W, strain pep5, hits give low values 0.974 | S. cerevisiae deletion strains, locus YMR263W, strain SAP30, hits give low values 0.961 | S. cerevisiae deletion strains, locus YMR307W, strain GAS1, hits give low values 0.953 | S. cerevisiae deletion strains, locus YNL067W, strain RPL9B, hits give low values 0.936 | S. cerevisiae deletion strains, locus YNL071W, strain lat1, hits give low values 0.952 | S. cerevisiae deletion strains, locus YNL128W, strain TEP1, hits give low values 0.964 | S. cerevisiae deletion strains, locus YNL153C, strain GIM3, hits give low values 0.982 | S. cerevisiae deletion strains, locus YNL209W, strain ssb2, hits give low values 0.992 | S. cerevisiae deletion strains, locus YNL233W, strain BNI4, hits give low values 0.971 | S. cerevisiae deletion strains, locus YNL248C, strain rpa49, hits give low values 0.962 | S. cerevisiae deletion strains, locus YNL250W, strain rad50, hits give low values 0.99 | S. cerevisiae deletion strains, locus YNL271C, strain bni1, hits give low values 1.01 | S. cerevisiae deletion strains, locus YNL298W, strain CLA4, hits give low values 1.01 | S. cerevisiae deletion strains, locus YNL307C, strain MCK1, hits give low values 0.985 | S. cerevisiae deletion strains, locus YNL322C, strain KRE1 (second series), hits give low values 0.954 | S. cerevisiae deletion strains, locus YNL322C, strain KRE1, hits give low values 0.979 | S. cerevisiae deletion strains, locus YNR049C, strain mso1, hits give low values 0.964 | S. cerevisiae deletion strains, locus YNR052C, strain pop2, hits give low values 1.04 | S. cerevisiae deletion strains, locus YOL006C, strain TOP1, hits give low values 0.828 | S. cerevisiae deletion strains, locus YOL012C, strain htz1 1.22 | S. cerevisiae deletion strains, locus YOL147C, strain pex11, hits give low values 1 | S. cerevisiae deletion strains, locus YOR001W, strain rrp6, hits give low values 0.987 | S. cerevisiae deletion strains, locus YOR061W, strain CKA2, hits give low values 0.977 | S. cerevisiae deletion strains, locus YOR069W, strain VPS5, hits give low values 0.996 | S. cerevisiae deletion strains, locus YOR070C, strain gyp1, hits give low values 0.988 | S. cerevisiae deletion strains, locus YOR080W, strain dia2, hits give low values 0.965 | S. cerevisiae deletion strains, locus YOR083W, strain WHI5, hits give low values 0.996 | S. cerevisiae deletion strains, locus YOR106W, strain vam3, hits give low values 0.965 | S. cerevisiae deletion strains, locus YOR136W, strain idh2, hits give low values 1.02 | S. cerevisiae deletion strains, locus YOR144C, strain elg1, hits give low values 0.998 | S. cerevisiae deletion strains, locus YOR184W, strain ser1, hits give low values 0.982 | S. cerevisiae deletion strains, locus YOR265W, strain rbl2, hits give low values 0.969 | S. cerevisiae deletion strains, locus YOR290C, strain snf2, hits give low values 0.949 | S. cerevisiae deletion strains, locus YOR316C, strain cot1, hits give low values 0.998 | S. cerevisiae deletion strains, locus YPL051W, strain arl3, hits give low values 0.984 | S. cerevisiae deletion strains, locus YPL055C, strain LGE1, hits give low values 0.868 | S. cerevisiae deletion strains, locus YPL078C, strain atp4, hits give low values 0.968 | S. cerevisiae deletion strains, locus YPL106C, strain sse1, hits give low values 0.989 | S. cerevisiae deletion strains, locus YPL240C, strain hsp82, hits give low values 0.968 | S. cerevisiae deletion strains, locus YPL241C, strain CIN2, hits give low values 0.974 | S. cerevisiae deletion strains, locus YPR119W, strain clb2, hits give low values 0.993 | S. cerevisiae deletion strains, locus YPR141C, strain kar3, hits give low values 0.981 | S. cerevisiae deletion strains, locus YPR163C, strain tif3, hits give low values 1 | S. cerevisiae deletion strains, locus YPR167C, strain met16, hits give low values 0.994 | S. cerevisiae deletion strains, strain wtn01, hits give low values 0.978 | S. cerevisiae strains, strain wild type, hits give low values 0.993
active: S. cerevisiae deletion strains, locus YOR270C, strain vph1, hits give low values 0.673
